Reference: PubChem BioAssay (NCATS)
Inconclusive results are not listed. Active and inactive are the calls of the source. Unless noted, calls follow the shape of the dose curve; as a rule, active = well fitted curve in the direction sought with a large enough effect; inconclusive = small, poorly fitted or top-dose-only effect, or another doubt; inactive = no such curve, though single readings can be large; an effect the other way counts as inactive or inconclusive.

Experiments:
[1] = target: Beta-2 adrenergic receptor (Homo sapiens) (UniProt P07550); experiment: qHTS validation assay of beta-arrestin-biased ligands of beta2-adrenergic receptor (AID 485366); also: 0% is about no effect
Beta-2 adrenergic receptor (Homo sapiens), sequence (P07550 whole entry, looked up): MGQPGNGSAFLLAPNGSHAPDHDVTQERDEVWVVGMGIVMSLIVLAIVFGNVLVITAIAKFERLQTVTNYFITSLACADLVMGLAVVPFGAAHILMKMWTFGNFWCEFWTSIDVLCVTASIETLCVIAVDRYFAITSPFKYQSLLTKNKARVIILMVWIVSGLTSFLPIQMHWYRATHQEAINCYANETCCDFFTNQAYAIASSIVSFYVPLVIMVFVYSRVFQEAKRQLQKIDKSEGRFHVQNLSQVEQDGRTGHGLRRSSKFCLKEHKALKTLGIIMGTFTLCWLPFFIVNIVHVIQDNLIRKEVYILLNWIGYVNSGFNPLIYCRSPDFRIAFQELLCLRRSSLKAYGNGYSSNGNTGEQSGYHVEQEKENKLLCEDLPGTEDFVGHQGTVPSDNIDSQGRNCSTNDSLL
Method in brief: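 Agonism was measured as beta-arrestin recruitment to recombinant beta2-AR, releasing tTA to drive luciferase. Cells were exposed for 18 hr at 37 degrees C to a series up to 46 microM. %Activity from corrected luminescence gave concentration-response curves.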

[2] = target: ATP-dependent 6-phosphofructokinase (Trypanosoma brucei brucei) (UniProt O15648); experiment: qHTS Validation Assay to Find Inhibitors of T. brucei phosphofructokinase (AID 485368)
Method in brief: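 ADP-Glo luminescence, two-step: residual ATP depleted, then ADP converted to ATP for luciferase. Enzyme 1.25 nM, F6P 0.5 mM, ATP 0.1 mM, pH 8.0 TEA buffer, 45 min RT. Curves fitted and classed by quality and efficacy.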

[3] = target: Thioredoxin reductase 1, cytoplasmic (Rattus norvegicus) (UniProt O89049); experiment: qHTS Assay for Substrates of Mammalian Selenoprotein Thioredoxin Reductase 1 (TrxR1) (AID 488772);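 also: series mostly up to about 57 µM; 0% is about no effect; a drop in NADPH fluorescence below the no-compound background marks a TrxR1 substrate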
Method in brief: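 In this dual-purpose format, potential substrates are identified from the first fluorescence read after selenite addition, not from the 8-minute delta. Rat enzyme is preincubated with NADPH and then with compound at ~22 deg C.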

[4] = target: Thioredoxin reductase 1, cytoplasmic (Rattus norvegicus) (UniProt O89049); experiment: qHTS Assay for Inhibitors of Mammalian Selenoprotein Thioredoxin Reductase 1 (TrxR1) (AID 488773); conditions: Potency: inhibition;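 also: drop in NADPH fluorescence over an 8 min run after selenite addition; series mostly up to about 57 µM; % is scaled to controls: 0 for no effect and ±100 for the full control effect; nearly all actives have a fitted effect of over 40% in size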
Method in brief: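 Inhibition is scored from the loss of NADPH fluorescence between first and last reads of an 8-min kinetic run. Selenite (400 uM) was the substrate, added after 15 min compound preincubation at room temperature.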

[5] = target: Flap endonuclease 1 (Homo sapiens) (UniProt P39748); experiment: qHTS Validation Assay for the Inhibitors of Human Flap endonuclease 1 (FEN1) (AID 488816); also: % is scaled to controls: 0 for no effect and ±100 for the full control effect
Flap endonuclease 1 (Homo sapiens), sequence (P39748 whole entry, looked up): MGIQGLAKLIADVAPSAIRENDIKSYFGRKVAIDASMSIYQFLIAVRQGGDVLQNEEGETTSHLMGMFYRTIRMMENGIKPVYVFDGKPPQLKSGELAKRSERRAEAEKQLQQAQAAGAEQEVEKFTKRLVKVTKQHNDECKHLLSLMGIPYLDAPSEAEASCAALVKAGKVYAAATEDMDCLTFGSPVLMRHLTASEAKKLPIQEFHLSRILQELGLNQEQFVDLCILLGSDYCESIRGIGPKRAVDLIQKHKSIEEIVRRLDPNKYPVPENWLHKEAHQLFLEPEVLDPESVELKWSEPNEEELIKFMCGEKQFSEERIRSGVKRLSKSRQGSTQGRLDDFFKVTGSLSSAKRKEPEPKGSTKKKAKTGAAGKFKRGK
Method in brief: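 qHTS format: compounds and 10 nM FEN1 incubated 15 min at room temperature before adding 50 nM substrate. Cleavage followed by reads at 0 and 15 min; normalized data fitted to a four-parameter Hill curve.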

[6] = target: M-phase phosphoprotein 8 (Homo sapiens) (UniProt Q99549); experiment: qHTS Validation Assay for Inhibitors for MPP8 Chromodomain Interactions with Methylated Histone Tails (AID 488949); also: top concentration of the series differs between compounds; % is scaled to controls: 0 for no effect and ±100 for the full control effect; nearly all actives have a fitted effect of over 55% in size
Method in brief: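 MPP8 (50 nM) was pre-bound to 50 nM biotinylated H3(1-18)K9me3 peptide in PBS pH 7.4 with 0.01% Tween-20. Compounds were then added for 30 min at room temperature, and complex disruption was read by AlphaScreen with streptavidin donor and nickel-chelate acceptor beads.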

[7] = target: Chromobox protein homolog 1 (Homo sapiens) (UniProt P83916); experiment: qHTS Validation Assay for Inhibitors of HP1-beta Chromodomain Interactions with Methylated Histone Tails (AID 488953); also: nearly all actives have a fitted effect of over 50% in size; also: potency is read from the fitted curve at half-maximal effect
Chromobox protein homolog 1 (Homo sapiens), sequence (P83916 whole entry, looked up): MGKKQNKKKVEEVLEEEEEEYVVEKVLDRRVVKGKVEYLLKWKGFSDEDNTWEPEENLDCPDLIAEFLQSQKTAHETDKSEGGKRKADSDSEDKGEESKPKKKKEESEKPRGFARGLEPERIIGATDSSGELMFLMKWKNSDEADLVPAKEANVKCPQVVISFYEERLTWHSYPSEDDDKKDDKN
Method in brief: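 Compounds pinned into a preassembled complex of HP1-beta and trimethyl-K9 histone H3(1-18) biotin peptide (50 nM each; PBS pH 7.4, 0.01% Tween-20). After 30 min, bead-based AlphaScreen detection followed.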

[8] = target: Methanococcus maripaludis chaperonin (MmCpn) (UniProt Q6LX38); experiment: High-Throughput Screening for Modulators of Cytosolic Chaperonin Activity: MmCpn Primary Screen (AID 488978);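 also: 50 nM MmCpn enzyme hydrolysing 30 µM ATP at 37 °C; 0% is about no effect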
Method in brief: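 MmCpn at 50 nM final was preincubated 5 min at RT with compound. ATP was then added at 30 uM final for 10 min at 37 C. ADP formed was detected by Transcreener HTRF (665/590 nm).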

[9] = target: Transient receptor potential cation channel subfamily V member 1 (Homo sapiens) (UniProt Q8NER1); experiment: HTS Assay for Compounds that Act as Enhancers of the Vanilloid Receptor 1 (AID 488979); also: 0% is about no effect
Transient receptor potential cation channel subfamily V member 1 (Homo sapiens), sequence (Q8NER1 whole entry, looked up): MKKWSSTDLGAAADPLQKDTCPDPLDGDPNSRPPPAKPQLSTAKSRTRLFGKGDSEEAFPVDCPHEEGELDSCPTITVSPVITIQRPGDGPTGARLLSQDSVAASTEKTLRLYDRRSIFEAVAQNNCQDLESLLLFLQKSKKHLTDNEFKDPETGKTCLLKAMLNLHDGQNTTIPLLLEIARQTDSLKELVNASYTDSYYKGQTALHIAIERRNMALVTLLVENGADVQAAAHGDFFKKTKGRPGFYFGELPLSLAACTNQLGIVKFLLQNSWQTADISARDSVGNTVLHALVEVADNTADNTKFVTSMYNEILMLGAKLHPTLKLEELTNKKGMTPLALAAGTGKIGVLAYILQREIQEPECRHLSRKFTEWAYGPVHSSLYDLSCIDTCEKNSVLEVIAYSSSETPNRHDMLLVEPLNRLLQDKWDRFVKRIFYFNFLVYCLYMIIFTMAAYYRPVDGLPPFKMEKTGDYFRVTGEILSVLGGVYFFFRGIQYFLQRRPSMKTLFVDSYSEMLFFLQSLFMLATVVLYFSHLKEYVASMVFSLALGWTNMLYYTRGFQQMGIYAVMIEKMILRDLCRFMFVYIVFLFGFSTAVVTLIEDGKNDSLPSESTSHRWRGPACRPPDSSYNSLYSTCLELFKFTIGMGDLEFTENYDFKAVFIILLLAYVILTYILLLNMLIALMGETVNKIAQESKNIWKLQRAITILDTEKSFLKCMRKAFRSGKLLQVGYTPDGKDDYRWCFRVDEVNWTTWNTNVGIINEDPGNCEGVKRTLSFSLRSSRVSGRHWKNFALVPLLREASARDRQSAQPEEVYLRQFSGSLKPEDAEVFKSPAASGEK
Method in brief: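 Calcium influx kinetics via Fluo-8 (480/520 nm) in TRPV1-expressing cells, 2000/well cultured overnight at 35.5C. Compound-alone read 3 min (agonist phase), followed by EC20 capsaicin challenge for 2 min (enhancer phase).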

[10] = target: Thyrotropin receptor (Homo sapiens) (UniProt P16473); experiment: qHTS Assay for Antagonists of the Thyroid Stimulating Hormone Receptor (AID 488980); also: series mostly up to about 58 µM; 0% is about no effect
Thyrotropin receptor (Homo sapiens), sequence (P16473 whole entry, looked up): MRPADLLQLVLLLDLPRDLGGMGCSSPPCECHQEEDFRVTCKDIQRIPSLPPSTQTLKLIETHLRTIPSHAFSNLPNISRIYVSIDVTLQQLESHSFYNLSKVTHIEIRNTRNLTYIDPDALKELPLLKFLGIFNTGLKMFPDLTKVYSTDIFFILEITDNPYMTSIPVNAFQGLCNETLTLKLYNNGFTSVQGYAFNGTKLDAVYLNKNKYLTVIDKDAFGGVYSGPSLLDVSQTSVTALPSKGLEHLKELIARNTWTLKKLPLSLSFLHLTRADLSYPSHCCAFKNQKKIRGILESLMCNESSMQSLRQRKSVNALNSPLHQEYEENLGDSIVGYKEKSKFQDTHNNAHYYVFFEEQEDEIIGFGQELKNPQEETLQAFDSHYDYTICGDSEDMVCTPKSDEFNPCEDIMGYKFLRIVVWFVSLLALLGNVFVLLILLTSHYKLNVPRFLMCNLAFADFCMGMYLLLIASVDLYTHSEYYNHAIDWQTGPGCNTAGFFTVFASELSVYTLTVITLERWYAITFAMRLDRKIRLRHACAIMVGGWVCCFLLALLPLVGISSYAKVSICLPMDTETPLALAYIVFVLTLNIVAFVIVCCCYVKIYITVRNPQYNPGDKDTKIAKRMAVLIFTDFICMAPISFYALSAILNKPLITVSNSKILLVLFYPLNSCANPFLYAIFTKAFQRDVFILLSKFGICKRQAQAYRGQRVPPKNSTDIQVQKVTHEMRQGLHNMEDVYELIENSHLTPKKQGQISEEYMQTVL
Method in brief: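 TSHR-transfected HEK293 cells (2000/well) in HEPES-buffered HBSS with 70 uM RO 20-1724 were stimulated with 4 nM TSH (EC80, final) in the presence of compound. cAMP was measured by HTRF competition after lysis and 30 min at RT.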

[11] = target: D(1A) dopamine receptor (Homo sapiens) (UniProt P21728); experiment: HTS Assay for Allosteric Agonists of the Human D1 Dopamine Receptor: Primary Screen for Agonists (AID 488981); also: 0% is about no effect
Method in brief: (§1)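 Calcium flux in an inducible, force-coupled HEK293 Trex D1 line (overnight at 30 C): agonist mode is the 180 s kinetic read after compound; potentiator mode is the following 180 s read after dopamine at EC20.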

[12] = target: D(1A) dopamine receptor (Homo sapiens) (UniProt P21728); experiment: HTS Assay for Allosteric Agonists of the Human D1 Dopamine Receptor: Primary Screen for Antagonists (AID 488983);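 also: calcium flux response to an EC80 dopamine challenge measured with no-wash dye; % is scaled to controls: 0 for no effect and ±100 for the full control effect; nearly all actives have a fitted effect of over 65% in size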
Method in brief: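 In this primary screen, compounds are applied to calcium-dye-loaded HEK293 T-REx cells with force-coupled D1 expression induced overnight at 30 C. An EC80 of dopamine follows the 180 s compound phase, and calcium is monitored for a further 180 s.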

[13] = Validation screen for small molecules that induce genotoxicity in human embryonic kidney (HEK293T) cells expressing luciferase-tagged ELG1 (AID 493106); also: 0% is about no effect
Method in brief: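 In this validation screen, increased ELG1-luciferase signal flags compounds causing genetic stress. HEK293T reporter cells are treated 16 hr (37 °C, 5% CO2), developed with ONE-Glo for 30 min at room temperature, and imaged on a CCD-based reader.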

[14] = target: ATPase family AAA domain-containing protein 5 (Homo sapiens) (UniProt Q96QE3); experiment: Validation screen for small molecules that inhibit ELG1-dependent DNA repair in human embryonic kidney (HEK293T) cells expressing luciferase-tagged ELG1 (AID 493107); also: nearly all actives have a fitted effect of over 70% in size; also: potency is read from the fitted curve at half-maximal effect
ATPase family AAA domain-containing protein 5 (Homo sapiens), sequence (Q96QE3 whole entry, looked up, the tested form may be a part): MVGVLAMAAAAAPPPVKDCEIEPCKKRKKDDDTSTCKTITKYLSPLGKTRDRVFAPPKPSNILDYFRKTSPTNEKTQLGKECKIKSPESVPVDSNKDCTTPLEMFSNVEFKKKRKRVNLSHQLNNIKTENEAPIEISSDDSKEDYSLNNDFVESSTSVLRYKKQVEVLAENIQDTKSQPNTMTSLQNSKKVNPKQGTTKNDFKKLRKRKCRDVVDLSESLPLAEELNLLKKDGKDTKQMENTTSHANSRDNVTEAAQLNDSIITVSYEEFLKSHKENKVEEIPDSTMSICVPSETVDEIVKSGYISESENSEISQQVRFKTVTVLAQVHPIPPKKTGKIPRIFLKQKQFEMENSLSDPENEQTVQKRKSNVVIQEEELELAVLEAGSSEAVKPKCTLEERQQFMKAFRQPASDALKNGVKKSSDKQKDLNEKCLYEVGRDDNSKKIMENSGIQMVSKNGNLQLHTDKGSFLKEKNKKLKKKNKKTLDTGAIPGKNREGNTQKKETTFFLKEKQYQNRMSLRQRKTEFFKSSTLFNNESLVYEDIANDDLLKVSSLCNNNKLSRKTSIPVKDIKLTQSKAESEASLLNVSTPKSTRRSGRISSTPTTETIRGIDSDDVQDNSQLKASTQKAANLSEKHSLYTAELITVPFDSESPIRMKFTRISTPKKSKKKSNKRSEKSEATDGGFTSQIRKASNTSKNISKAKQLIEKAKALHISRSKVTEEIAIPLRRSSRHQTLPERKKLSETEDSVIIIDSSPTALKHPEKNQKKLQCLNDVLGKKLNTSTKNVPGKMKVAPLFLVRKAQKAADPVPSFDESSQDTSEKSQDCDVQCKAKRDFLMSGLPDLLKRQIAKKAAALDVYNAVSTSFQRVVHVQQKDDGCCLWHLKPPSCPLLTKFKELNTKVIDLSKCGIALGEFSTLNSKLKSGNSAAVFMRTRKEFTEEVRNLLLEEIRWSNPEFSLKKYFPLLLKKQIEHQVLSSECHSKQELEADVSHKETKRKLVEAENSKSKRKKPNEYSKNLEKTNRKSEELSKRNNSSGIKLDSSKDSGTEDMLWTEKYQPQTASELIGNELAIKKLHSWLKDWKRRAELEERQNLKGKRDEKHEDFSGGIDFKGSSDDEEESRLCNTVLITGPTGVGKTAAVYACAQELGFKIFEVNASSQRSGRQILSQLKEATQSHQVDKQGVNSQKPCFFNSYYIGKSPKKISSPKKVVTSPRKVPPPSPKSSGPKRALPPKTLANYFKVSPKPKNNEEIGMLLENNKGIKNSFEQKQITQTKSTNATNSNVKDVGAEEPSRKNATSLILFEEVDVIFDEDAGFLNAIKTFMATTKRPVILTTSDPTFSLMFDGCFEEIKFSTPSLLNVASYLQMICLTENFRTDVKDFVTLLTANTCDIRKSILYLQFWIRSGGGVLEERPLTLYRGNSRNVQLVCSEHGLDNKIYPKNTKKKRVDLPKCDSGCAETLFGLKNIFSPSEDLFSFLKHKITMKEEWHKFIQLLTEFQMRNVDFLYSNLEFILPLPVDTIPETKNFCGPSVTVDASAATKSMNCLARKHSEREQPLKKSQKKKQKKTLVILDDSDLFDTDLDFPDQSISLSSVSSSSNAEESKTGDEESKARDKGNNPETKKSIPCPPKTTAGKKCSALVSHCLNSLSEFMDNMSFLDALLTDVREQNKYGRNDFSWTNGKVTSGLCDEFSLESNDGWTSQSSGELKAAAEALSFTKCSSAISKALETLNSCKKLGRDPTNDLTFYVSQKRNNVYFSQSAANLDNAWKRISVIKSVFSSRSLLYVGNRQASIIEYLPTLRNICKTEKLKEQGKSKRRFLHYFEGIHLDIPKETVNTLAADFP
Method in brief: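 Compounds reducing 5-fluorouridine-driven ELG1-luciferase signal in HEK293T cells were scored; exposure lasted 16 hr at 37 °C with luminescence detected via ONE-Glo.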

[15] = target: Thyrotropin-releasing hormone receptor (Homo sapiens) (UniProt P34981); experiment: qHTS for Small Molecule Agonists and Allosteric Enhancers of Human TRH Receptor: Validation Screen for Agonists (AID 493127;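 active = calcium activation more than 3 SD above the typical response in the agonist read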;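 also: intracellular calcium rise by fluo-8 fluorescence before TRH EC20 addition; 0% is about no effect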); conditions: TRH receptor agonist cell assay; at 2 µM; stronger effect = higher value
Thyrotropin-releasing hormone receptor (Homo sapiens), sequence (P34981 whole entry, looked up): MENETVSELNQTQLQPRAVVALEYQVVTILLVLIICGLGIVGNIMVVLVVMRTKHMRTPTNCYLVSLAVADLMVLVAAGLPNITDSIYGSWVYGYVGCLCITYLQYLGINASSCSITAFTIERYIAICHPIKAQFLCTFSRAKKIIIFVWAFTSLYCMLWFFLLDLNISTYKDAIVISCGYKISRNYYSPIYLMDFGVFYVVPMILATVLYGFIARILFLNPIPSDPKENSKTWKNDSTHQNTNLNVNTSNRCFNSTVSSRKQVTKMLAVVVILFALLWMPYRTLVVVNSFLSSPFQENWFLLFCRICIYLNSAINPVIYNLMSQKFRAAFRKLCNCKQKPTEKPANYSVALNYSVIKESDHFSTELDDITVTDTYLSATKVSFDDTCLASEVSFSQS
Method in brief: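 Kinetic fluorescence assay of agonist-induced calcium release: overnight-plated TRHR cells, room-temperature fluo-8 loading, baseline then compound addition with per-second reads.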

[16] = Quantitative high throughput screen for delayed death inhibitors of the malarial parasite plastid, 96 hour incubation (AID 488745); also: nearly all actives have a fitted effect of over 70% in size; also: potency is read from the fitted curve at half-maximal effect
Method in brief: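 Two-generation (96 h) exposure of luciferase-reporter P. falciparum in erythrocytes, 2% hematocrit, 0.1% parasitemia final, 37 C, 5% CO2, RPMI 1640 with 0.5% Albumax. Growth inhibition scored by reduced luminescence.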

[17] = target: D(1A) dopamine receptor (Homo sapiens) (UniProt P21728); experiment: HTS Assay for Allosteric Agonists of the Human D1 Dopamine Receptor: Primary Screen for Potentiators (AID 488982); also: 0% is about no effect
Method in brief: as §1

[18] = Quantitative high throughput screen for delayed death inhibitors of the malarial parasite plastid, 48 hour incubation (AID 488752); also: nearly all actives have a fitted effect of over 65% in size; also: potency is read from the fitted curve at half-maximal effect
Method in brief: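 Cultures: infected erythrocytes at final 2% hematocrit and 0.1% parasitemia in Albumax-supplemented RPMI. Parasites express integrated firefly luciferase. Incubation with compound lasts 48 h before luminescent detection of remaining reporter activity.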

NOCC(=O)O
inactive: outcome [1] | Potency [2] | outcome [3] | Potency [4] | Potency [5] | Potency [6] | Potency [7] | outcome [8] | outcome [9] | outcome [10] | Potency [11] | Potency [12] | Potency [13] | Potency [14] | activation [15] 0.25%

CCCCOC(=O)NS(=O)(=O)c1sc(CC(C)C)cc1-c1ccc(Cn2c(CC)nc3c(C)cc(C)nc32)cc1
inactive: outcome [1] | Potency [2] | Potency [16] | Potency [4] | Potency [5] | Potency [6] | Potency [7] | outcome [8] | outcome [9] | outcome [10] | Potency [17] | Potency [13] | activation [15] 2.25%
active: Potency [14] 8.2 µM

c1ccc2c(c1)CC(N1CCN(c3cccc4c3OCCO4)CC1)C2
active: Potency [7] 0.006 µM
inactive: outcome [1] | Potency [2] | Potency [18] | outcome [3] | Potency [4] | Potency [5] | Potency [6] | outcome [8] | outcome [9] | outcome [10] | Potency [11] | Potency [17] | Potency [12] | Potency [13] | Potency [14] | activation [15] -3.75%

NC1CONC1=O (stereo not drawn)
inactive: outcome [1] | Potency [2] | Potency [18] | outcome [3] | Potency [4] | Potency [5] | Potency [6] | Potency [7] | outcome [8] | outcome [9] | outcome [10] | Potency [11] | Potency [17] | Potency [12] | Potency [13] | Potency [14]

CC(=O)SC1CC2=CC(=O)CC[C@]2(C)C2CC[C@@]3(C)C(CC[C@@]34CCC(=O)O4)C12 (stereo partly drawn)
inactive: outcome [1] | Potency [2] | outcome [3] | Potency [4] | Potency [5] | Potency [6] | Potency [7] | outcome [8] | Potency [11] | Potency [17] | Potency [12] | Potency [13]

c1ccc(CN2CCC3(CCCc4ccccc43)CC2)cc1
inactive: outcome [1] | Potency [2] | outcome [3] | Potency [4] | Potency [5] | Potency [6] | Potency [7] | outcome [8] | outcome [9] | outcome [10] | Potency [11] | Potency [17] | Potency [12] | Potency [13] | activation [15] -8.25%

C[C@@H](NCCc1ccc(O)cc1)[C@@H](O)c1ccc(O)cc1
inactive: outcome [1] | Potency [2] | Potency [18] | outcome [3] | Potency [4] | Potency [5] | Potency [6] | Potency [7] | outcome [8] | outcome [9] | outcome [10] | Potency [11] | Potency [17] | Potency [13] | Potency [14]

O=S(=O)(c1cccc2c(Cl)cccc12)N1CCCNCC1
inactive: outcome [1] | Potency [2] | Potency [16] | Potency [18] | outcome [3] | Potency [5] | Potency [6] | outcome [8] | outcome [10] | Potency [11] | Potency [17] | Potency [12] | Potency [13] | activation [15] 1.56%

CCC1(O)CC2CN(CCc3c([nH]c4ccccc34)[C@@](C(=O)OC)(c3cc4c(cc3OC)N(C)C3[C@]45CCN4CC=C[C@@](CC)([C@@H](OC(C)=O)[C@]3(O)C(=O)OC)[C@H]45)C2)C1 (stereo partly drawn)
active: Potency [16] 0.522 µM | Potency [18] 0.586 µM
inactive: outcome [1] | Potency [2] | Potency [5] | Potency [6] | outcome [8] | outcome [9] | outcome [10] | Potency [11] | Potency [17] | Potency [12]

O=C(OCCN1CCOCC1)C1(c2ccccc2)CCCCC1
inactive: outcome [1] | Potency [2] | Potency [16] | outcome [3] | Potency [4] | Potency [5] | Potency [6] | Potency [7] | outcome [8] | outcome [9] | outcome [10] | Potency [11] | Potency [17] | Potency [12] | Potency [13] | Potency [14] | activation [15] -4.62%

O=C(O)/C=C/c1cnc[nH]1
inactive: outcome [1] | Potency [2] | Potency [16] | Potency [18] | Potency [4] | Potency [5] | Potency [6] | outcome [8] | outcome [9] | outcome [10] | Potency [17] | Potency [12] | Potency [13] | Potency [14] | activation [15] -0.125%

COc1cc2c(CCNC(C)=O)c[nH]c2cc1O
inactive: outcome [1] | Potency [2] | Potency [18] | outcome [3] | Potency [4] | Potency [5] | Potency [6] | Potency [7] | outcome [8] | outcome [9] | outcome [10] | Potency [11] | Potency [17] | Potency [12] | Potency [13] | activation [15] 0.875%

COc1ccc(-c2ccc(N)[n+](CCCC(=O)O)n2)cc1
inactive: outcome [1] | Potency [2] | Potency [18] | outcome [3] | Potency [4] | Potency [5] | Potency [6] | outcome [8] | outcome [9] | outcome [10] | Potency [11] | Potency [17] | Potency [12] | Potency [13] | Potency [14]

c1ccc(C(NCCNC(c2ccccc2)c2ccccc2)c2ccccc2)cc1
inactive: outcome [1] | Potency [2] | Potency [4] | Potency [5] | Potency [6] | Potency [7] | outcome [8] | Potency [17] | Potency [13]

O=C(O)C1CCNCC1
inactive: outcome [1] | Potency [16] | Potency [18] | outcome [3] | Potency [4] | Potency [5] | Potency [6] | Potency [7] | outcome [8] | outcome [9] | outcome [10] | Potency [11] | Potency [17] | Potency [12] | Potency [13] | Potency [14] | activation [15] -0.188%

O=c1[nH]c(=S)[nH]c(-c2ccccc2)c1Cc1c(O)ccc2ccccc12
active: Potency [7] 44.7 µM
inactive: outcome [1] | Potency [2] | Potency [4] | Potency [5] | Potency [6] | outcome [8] | Potency [11] | Potency [17] | Potency [12] | Potency [13] | Potency [14]

O=[N+]([O-])c1cccc2cn[nH]c12
inactive: outcome [1] | Potency [16] | Potency [18] | outcome [3] | Potency [4] | Potency [5] | Potency [6] | Potency [7] | outcome [8] | outcome [9] | outcome [10] | Potency [11] | Potency [17] | Potency [12] | Potency [13] | Potency [14] | activation [15] 0.5%
